Results filed as inconclusive are left out. Calls of active or inactive are those of the source. Unless noted, no rule for the calls is given here.

These results are taken from PubChem BioAssay (NCATS).

The nature of assay [1]: qHTS profiling for inhibitors of Plasmodium falciparum (HB3) proliferation (AID 743324; active = well fitted curve in the direction sought with a large enough effect; an effect the other way counts as inactive or inconclusive;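 also: 100% = DMSO vehicle wells and 0% = artemisinin-treated control wells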). The settings on record: Plasmodium falciparum HB3 blood-stage proliferation; at 28.7 µM (top of the series) unless noted. Summed up: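 P. falciparum HB3 grown in erythrocytes (0.3% parasitemia, 2.5% hematocrit final) with compound for 72 h at 37 C, 5% CO2. Parasite DNA detected by SYBR Green after saponin/triton lysis overnight; normalized to 0.29 uM artemisinin and DMSO.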

Assay [2] is described as follows: qHTS profiling of the MIPE4 collection as inhibitors of Plasmodium falciparum (3D7) proliferation (AID 743344).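 Also: scaled between DMSO vehicle wells and 0.29 µM artemisinin as full inhibition.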 The settings on record: P. falciparum 3D7 in erythrocytes, SYBR Green DNA fluorescence, 72 h; at 28.5 µM (top of the series) unless noted. Summed up: (§1)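 Erythrocytes infected with P. falciparum (0.3% parasitemia, 2.5% hematocrit) incubated with compounds 72 h at 37 C, 5% CO2. Lysis with saponin/Triton buffer containing SYBR Green I, overnight at room temperature in the dark; DNA fluorescence (485/535 nm) normalised to 0.29 uM artemisinin and DMSO.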
A general note: Quantitative high-throughput screening tests each substance at several concentrations.

Assay [3] can be described thus: qHTS profiling of the MIPE4 collection as inhibitors of Plasmodium falciparum (DD2) proliferation (AID 743345). Particulars: P. falciparum Dd2 in erythrocytes, SYBR Green DNA, 72 h; at 28.5 µM (top of the series) unless noted. Summed up:
as §1

Assay [4] in a line: qHTS profiling of the MIPE4 collection as inhibitors of Plasmodium falciparum (DD2) proliferation (Rep 2) (AID 743346). Particulars: P. falciparum Dd2 in erythrocytes, SYBR Green DNA, 72 h; at 28.5 µM (top of the series) unless noted. Summed up:
as §1

Assay [5] is described as follows: qHTS profiling of the MIPE4 collection as inhibitors of Plasmodium falciparum (HB3) proliferation (AID 743347).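 Also: plate controls were DMSO vehicle wells for no effect and artemisinin wells for full effect.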 The settings on record: P. falciparum HB3 in erythrocytes, SYBR Green DNA, 72 h; at 28.5 µM (top of the series) unless noted. Summed up:
as §1

A short description of assay [6]: High-throughput drug toxicity screening in the BPDCN cell line Gen2.2 (AID 1224824).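 Also: cells exposed to compounds for 48 h before reading.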 Particulars: Gen2.2 BPDCN cells; at 45.8 µM (top of the series) unless noted. Summed up: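 Gen2.2 cells, 500 per well in phenol red-free RPMI with 10% FBS, exposed to compounds 48 h at 37 C, 5% CO2; viability by CellTiter-Glo luminescence. Percent activity scaled to DMSO (100%) and 9.2 uM bortezomib final (0%).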

A short description of assay [7]: High-throughput drug toxicity screening in the BPDCN cell line Cal-1 (AID 1224825). Particulars: Cal-1 BPDCN cell viability, qHTS; at 45.8 µM (top of the series) unless noted. An outline of the steps:
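Exponentially growing Cal-1 cells, 500 per well in phenol red-free RPMI with 10% FBS, were exposed to compounds for 48 h at 37 °C, 5% CO2. Viability was read by CellTiter-Glo luminescence and normalised to DMSO (100%) and 9.2 uM bortezomib (0%).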

Assay [8] in a line: qHTS assay for measurement of the activity of small molecule inhibitors on Zika virus induced Caspase-3 activity in human iPSC derived neural progenitor cells (hNPCs) (AID 1224857; active = well fitted curve in the direction sought with a large enough effect; an effect the other way counts as inactive or inconclusive; also: % of control where 0% means no effect; nearly all actives have a fitted effect of over 65% in size). Summed up:
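Cells were plated at 350 per well and grown 16 to 20 hours. Compound pretreatment lasted one hour, after which ZIKV (2 FFU/cell) was added for 6 hours. Percent inhibition was normalized between uninfected and infected controls.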

A short description of assay [9]: qHTS Screen of the MIPE 4.0 Collection Against Ewings Sarcoma (RDES) (AID 1259252; active = well fitted curve in the direction sought with a large enough effect; an effect the other way counts as inactive or inconclusive; also: nearly all actives have a fitted effect of over 35% in size; also: potency is read from the fitted curve at half-maximal effect). An outline of the steps:
(§2)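 Here, cells in 5% FBS RPMI were exposed for two days (48 h) to compound dilutions added four hours after plating. ATP-based CellTiter-Glo luminescence measured viability, normalized to vehicle and no-cell blanks.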

Assay [10] can be described thus: Identifying Small Molecule Inhibitors of Pancreatic Cancer Stem Cells (A2780, Spheroid) (AID 1259357; active = well fitted curve in the direction sought with a large enough effect; an effect the other way counts as inactive or inconclusive;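 also: compound exposure lasted 48 h before the ATP luminescence read; 100% = DMSO treated cells and 0% = wells without cells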). Particulars: Potency: A2780 spheroid viability. Summed up:
(§3)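 Cytotoxicity read by CellTiter-Glo luminescence after 48 h compound exposure at 37C; percent activity scaled between DMSO-treated cells and cell-free wells. Spheroid formats used cells pre-formed 14 days in stem cell media on hydrogel.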

Assay [11] can be described thus: Identifying Small Molecule Inhibitors of Pancreatic Cancer Stem Cells (SN12C, Adherent) (AID 1259358; active = well fitted curve in the direction sought with a large enough effect; an effect the other way counts as inactive or inconclusive;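 also: cell survival measured after 48 h of compound exposure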). An outline of the steps: (§4)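 Luminescent ATP readout (CellTiter-Glo) quantifies surviving cells after a 48 h drug incubation. Normalization uses DMSO wells as no inhibition and media-only wells as full inhibition; bortezomib served as positive control.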
Assay [12] in a line: qHTS assay for measurement of the activity of small molecule inhibitors on Zika virus induced Caspase-3 activity in human astrocytoma cells (AID 1224859; active = well fitted curve in the direction sought with a large enough effect; an effect the other way counts as inactive or inconclusive;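 also: plate controls were ZIKV-infected untreated cells for no effect and uninfected cells for full effect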). An outline of the steps:
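Percent inhibition of virus-induced caspase-3/7 signal is calculated against uninfected and ZIKV-infected control cells. Cells are SNB-19, infected at 2 FFU/cell for 6 h after 1 h compound exposure.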

Assay [13] is described as follows: qHTS Screen of the MIPE 4.0 Collection Against Ewings Sarcoma (TC32) (AID 1259256; active = well fitted curve in the direction sought with a large enough effect; an effect the other way counts as inactive or inconclusive; also: nearly all actives have a fitted effect of over 45% in size; also: potency is read from the fitted curve at half-maximal effect). An outline of the steps:
as §2

Assay [14] can be described thus: qHTS Screen of the MIPE 4.0 Collection Against Ewings Sarcoma (TC71) (AID 1259253; active = well fitted curve in the direction sought with a large enough effect; an effect the other way counts as inactive or inconclusive;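 also: 100% = DMSO-treated cells and 0% = medium-only wells without cells; nearly all actives have a fitted effect of over 40% in size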). An outline of the steps: as §2
Assay [15] is described as follows: qHTS Screen of the MIPE 4.0 Collection Against Ewings Sarcoma (EW8) (AID 1259255; active = well fitted curve in the direction sought with a large enough effect; an effect the other way counts as inactive or inconclusive; also: nearly all actives have a fitted effect of over 35% in size; also: potency is read from the fitted curve at half-maximal effect;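 as to viability: 100% = DMSO-treated cells and 0% = medium-only wells without cells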). Summed up: as §2
The nature of assay [16]: Identifying Small Molecule Inhibitors of Pancreatic Cancer Stem Cells (SN12C, Spheroid) (AID 1259360; active = well fitted curve in the direction sought with a large enough effect; an effect the other way counts as inactive or inconclusive;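 also: 100% = DMSO-treated cells and 0% = wells without cells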). Particulars: Potency: SN12C spheroid viability. Summed up:
as §3

Assay [17] can be described thus: Identifying Small Molecule Inhibitors of Pancreatic Cancer Stem Cells (A278, Adherent) (AID 1259361; active = well fitted curve in the direction sought with a large enough effect; an effect the other way counts as inactive or inconclusive;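 also: 100% = DMSO-treated cells and 0% = cell-free media-only wells; nearly all actives have a fitted effect of over 35% in size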). An outline of the steps:
as §4

The nature of assay [18]: Identifying Small Molecule Inhibitors of Pancreatic Cancer Stem Cells (Panc1, Adherent) (AID 1259362; active = well fitted curve in the direction sought with a large enough effect; an effect the other way counts as inactive or inconclusive;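 also: compound exposure lasted 48 h before the viability read; plate controls were DMSO-treated cells for no effect and cell-free media wells for full effect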). The settings on record: Potency: viability. Summed up:
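Pre-formed 14-day tumor spheroids or adherent cells dosed and incubated 48 h, 37C, 5% CO2. Viability assessed by CellTiter-Glo.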

In the case of `Cc1c(C(=O)Nc2ccc(N3C[C@@H](C)O[C@@H](C)C3)nc2)cccc1-c1ccc(OC(F)(F)F)cc1`, the remaining proliferation (% of control), lower = more inhibition in assay [1] was 55.5%. The molecule also came in with a parasite growth, % of DMSO control in [2] of 54.5%. Further, the parasite growth remaining, % of DMSO control (lower = more inhibition) in assay [3] was 72.7%. The same molecule gave a parasite growth, % of control (lower = inhibition) in assay [4] of 54.1%. Also, in [5], the growth, % of control was determined as 46.7%. Moreover, the cell viability, % of control (lower = more cytotoxic) in [6] came out at 10.2%. Moreover, in assay [7], the viability (% of control) is 53.5%. Also, the Potency entry in assay [8], in assay [10] and in assay [11] was “inactive” each time. Also, the Potency in assay [9] is 13.2 µM (active).
In assay [2], `COc1cc([C@H]2Oc3cc([C@H]4Oc5cc(O)cc(O)c5C(=O)[C@H]4O)ccc3O[C@H]2CO)ccc1O` returned a parasite growth, % of DMSO control of 7.9%. The parasite growth remaining, % of DMSO control (lower = more inhibition) in [3] worked out at 18.5%. In assay [4], this molecule had a parasite growth, % of control (lower = inhibition) of 16.1%. Besides, the cell viability, % of control (lower = more cytotoxic) in assay [6] was 181%. Moreover, the viability (% of control) in [7] stood at 85.4%. Further, the Potency entry in [8] and in assay [12] was “inactive” each time. In addition, in assay [13], the Potency is 16.6 µM (active).
Molecule `CCn1c(-c2nonc2N)nc2cncc(CNC3CCNCC3)c21` returned a parasite growth, % of DMSO control in [2] of 45.1%. Moreover, the parasite growth remaining, % of DMSO control (lower = more inhibition) in assay [3] worked out at 89.6%. In addition, the parasite growth, % of control (lower = inhibition) in assay [4] turned out to be 43.8%. The cell viability, % of control (lower = more cytotoxic) in [6] was 7.5%. The viability (% of control) in assay [7] turned out to be 56.5%. Further, the Potency entry in assay [8] and in assay [14] was “inactive” in each case. Also, the Potency in assay [9] is 11.8 µM (active); in assay [13], 14.8 µM (active).
Take `COc1nc(C)cnc1NS(=O)(=O)c1cccnc1-c1ccc(-c2nnco2)cc1`: the remaining proliferation (% of control), lower = more inhibition in assay [1] stood at 91.9%. In assay [2], the parasite growth, % of DMSO control worked out at 100%. For the same molecule, in assay [3], the parasite growth remaining, % of DMSO control (lower = more inhibition) turned out to be 100%. Also, in [4], the parasite growth, % of control (lower = inhibition) is 74.5%. Also, in assay [5], the growth, % of control stood at 100%. In assay [6], the cell viability, % of control (lower = more cytotoxic) was found to be 379%. In addition, the viability (% of control) in [7] was 142%. Moreover, the Potency entry in assay [8], in assay [9], in assay [15], in assay [13], in [11] and in [16] was “inactive” throughout. The Potency result in assay [18] is “inactive”. Besides, in assay [17], the IC50 (viability decrease) result is “inactive”.
`N[C@@H](CC(=O)N1CCn2c(nnc2C(F)(F)F)C1)Cc1cc(F)c(F)cc1F` returned a parasite growth, % of DMSO control in [2] of 94.7%. The parasite growth remaining, % of DMSO control (lower = more inhibition) in assay [3] was found to be 104%. In addition, the parasite growth, % of control (lower = inhibition) in assay [4] was determined as 84.5%. The cell viability, % of control (lower = more cytotoxic) in [6] came to 162%. Besides, in assay [7], the viability (% of control) worked out at 111%. Moreover, the Potency result in assay [8] and in assay [12] was “inactive” in each case. Besides, in assay [15], the Potency was 18.7 µM (active).
